About 8,800 targets were measured; listed, in parts, are those with a hit and a random draw of the rest. About 0.5% of all pairs of compound and target were hits.
Tests used:
Assay in all cases: log2 fold change, soluble protein after heating vs DMSO (PISA); higher = thermal stabilisation; K562 lysate, 10 uM; active = over 0.2 and 3.5 SD of the protein, either way, in both replicates (recomputed)
[1] = compound: C1=CC=C(C=C1)[C@H](COC2=CC3=C(C=C2)NC(=O)N3)NC(=O)C4=CC=CN(C4=O)CC5=CC(=C(C=C5)F)F
Method in brief: (§1)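 The values are log-two fold changes in thermal stability compared with solvent controls and come from duplicates. They were obtained by TMTpro 16plex LC-MS/MS, with channel sums equalised, on the supernatant after 21,000xg for 90 min. That supernatant came from crude K562 extract at 1 mg/mL protein treated with 10 μM compound for 30 min, heated for 3 min across 48°C-58°C, pooled and brought to 0.5% NP-40 at 4°C.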

[2] = compound: CC1=C(SC2=C1C(=N[C@H](C3=NN=C(N32)C)CC(=O)N)C4=CC=C(C=C4)Cl)C
Method in brief: as §1

[3] = compound: CC1=C2C(=CC=C1)N=C(N(C2=O)C3=CC=CC=C3C)CN4C=NC5=C(N=CN=C54)N
Method in brief: as §1

[4] = compound: Cc1sc2c(c1C)C(c1ccc(Cl)cc1)=N[C@@H](CC(=O)OC(C)(C)C)c1nnc(C)n1-2
Method in brief: as §1

[5] = compound: c1ccc([C@@H]2C[C@H]2NC2CCNCC2)cc1
Method in brief: as §1

Measured: log2 fold change

PRKRA (UniProt O75569)
inactive: [1] -0.002 | [2] 0.027 | [3] 0.031 | [4] 0.029 | [5] 0.036

PHKG2 (UniProt P15735)
inactive: [1] 0.039 | [2] -0.038 | [3] -0.037 | [4] -0.002 | [5] -0.022

PIP4K2B (UniProt P78356)
inactive: [1] -0.063 | [2] -0.078 | [3] -0.014 | [4] 0.036 | [5] -0.108

PCBD2 (UniProt Q9H0N5)
UniProt Q9H0N5, sequence (Q9H0N5 whole entry, looked up): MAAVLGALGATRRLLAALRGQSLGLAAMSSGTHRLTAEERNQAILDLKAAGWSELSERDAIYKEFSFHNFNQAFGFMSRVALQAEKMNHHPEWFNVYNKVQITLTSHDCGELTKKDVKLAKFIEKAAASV
inactive: [1] -0.019 | [2] 0.048 | [3] 0.002 | [4] -0.011 | [5] -0.172

PPP4R2 (UniProt Q9NY27)
inactive: [1] 0.019 | [2] 0.025 | [3] -0.001 | [4] -0.026 | [5] -0.009

POLR2G (UniProt P62487)
inactive: [1] 0.018 | [2] 0.021 | [3] -0.003 | [4] 0.007 | [5] -0.108

POLD1 (UniProt P28340)
UniProt P28340, sequence (P28340 whole entry, looked up): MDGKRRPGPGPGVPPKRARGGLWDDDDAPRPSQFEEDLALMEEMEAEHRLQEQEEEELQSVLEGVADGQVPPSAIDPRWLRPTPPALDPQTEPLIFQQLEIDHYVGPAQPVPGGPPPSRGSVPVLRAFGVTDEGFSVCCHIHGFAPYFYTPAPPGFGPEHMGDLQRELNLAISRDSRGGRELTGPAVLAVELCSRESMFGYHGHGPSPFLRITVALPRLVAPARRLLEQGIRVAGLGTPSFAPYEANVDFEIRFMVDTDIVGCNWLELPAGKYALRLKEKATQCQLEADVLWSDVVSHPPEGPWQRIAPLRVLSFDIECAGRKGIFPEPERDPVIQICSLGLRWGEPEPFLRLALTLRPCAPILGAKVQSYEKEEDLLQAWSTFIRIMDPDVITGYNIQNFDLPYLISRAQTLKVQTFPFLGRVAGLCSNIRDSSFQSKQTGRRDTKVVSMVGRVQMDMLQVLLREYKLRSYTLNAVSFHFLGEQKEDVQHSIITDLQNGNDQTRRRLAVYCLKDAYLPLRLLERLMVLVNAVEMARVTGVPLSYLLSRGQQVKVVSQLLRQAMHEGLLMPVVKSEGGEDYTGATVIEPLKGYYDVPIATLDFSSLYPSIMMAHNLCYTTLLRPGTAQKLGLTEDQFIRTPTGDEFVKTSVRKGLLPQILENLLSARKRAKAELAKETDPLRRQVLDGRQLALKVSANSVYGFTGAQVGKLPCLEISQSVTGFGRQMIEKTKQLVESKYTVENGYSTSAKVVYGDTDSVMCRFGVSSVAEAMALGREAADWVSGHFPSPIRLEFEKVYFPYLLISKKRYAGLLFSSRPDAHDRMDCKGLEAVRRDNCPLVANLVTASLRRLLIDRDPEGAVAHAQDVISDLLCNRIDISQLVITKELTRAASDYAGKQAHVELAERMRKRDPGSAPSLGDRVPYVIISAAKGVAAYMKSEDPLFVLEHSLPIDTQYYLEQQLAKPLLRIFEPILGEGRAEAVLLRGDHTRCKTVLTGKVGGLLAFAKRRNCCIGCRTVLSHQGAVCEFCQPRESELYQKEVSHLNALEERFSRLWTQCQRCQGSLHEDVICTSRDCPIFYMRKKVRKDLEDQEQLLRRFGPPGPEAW
inactive: [1] 0.026 | [2] 0.003 | [3] 0.011 | [4] 0.03 | [5] 0.042

PPIE (UniProt Q9UNP9)
inactive: [1] 0.033 | [2] -0.023 | [3] 0.026 | [4] -0.04 | [5] -0.144

PPOX (UniProt P50336)
active: [1] 0.579
inactive: [2] 0.012 | [3] -0.009 | [4] -0.02 | [5] -0.023

PLXNB2 (UniProt O15031)
inactive: [1] -0.034 | [2] 0.037 | [3] 0.014 | [4] 0.004 | [5] -0.024

PDCD6IP (UniProt Q8WUM4)
inactive: [1] -0.077 | [2] 0.086 | [3] 0.037 | [4] 0.043 | [5] 0.085

PHACTR4 isoform 2 (UniProt Q8IZ21)
inactive: [1] 0.03 | [2] 0 | [3] 0.014 | [4] 0.028 | [5] 0.264

PRPF6 (UniProt O94906)
inactive: [1] -0.006 | [2] 0.015 | [3] -0.012 | [4] -0.01 | [5] 0.04

PCYT1B (UniProt Q9Y5K3)
UniProt Q9Y5K3, sequence (Q9Y5K3 whole entry, looked up): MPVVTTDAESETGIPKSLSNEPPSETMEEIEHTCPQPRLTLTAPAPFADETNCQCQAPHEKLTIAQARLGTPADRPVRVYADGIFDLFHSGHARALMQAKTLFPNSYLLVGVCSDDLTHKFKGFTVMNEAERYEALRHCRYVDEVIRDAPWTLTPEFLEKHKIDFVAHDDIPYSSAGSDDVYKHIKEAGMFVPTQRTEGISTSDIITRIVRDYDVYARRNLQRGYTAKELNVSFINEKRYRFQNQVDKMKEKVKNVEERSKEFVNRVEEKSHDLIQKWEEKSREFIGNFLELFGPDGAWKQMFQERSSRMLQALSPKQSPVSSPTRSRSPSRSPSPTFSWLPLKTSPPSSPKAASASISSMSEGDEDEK
inactive: [1] -0.006 | [2] 0.033 | [3] -0.01 | [4] -0.03 | [5] -0.073

PRKAR2A (UniProt P13861)
inactive: [1] 0.009 | [2] 0.012 | [3] 0.038 | [4] -0.011 | [5] 0.027

PRKCD (UniProt Q05655)
inactive: [1] 0.003 | [2] 0.022 | [3] 0.028 | [4] -0.003 | [5] 0.023

PPIC (UniProt P45877)
inactive: [1] 0.209 | [2] -0.242 | [3] 0.12 | [4] 0.005 | [5] 0.055

PDS5A (UniProt Q29RF7)
inactive: [1] -0.049 | [2] -0.031 | [3] 0.017 | [4] -0.011 | [5] 0.019

PTMA isoform 2 (UniProt P06454)
inactive: [1] 0.098 | [2] -0.016

PPME1 isoform 4 (UniProt Q9Y570)
UniProt Q9Y570, sequence (Q9Y570 whole entry, looked up): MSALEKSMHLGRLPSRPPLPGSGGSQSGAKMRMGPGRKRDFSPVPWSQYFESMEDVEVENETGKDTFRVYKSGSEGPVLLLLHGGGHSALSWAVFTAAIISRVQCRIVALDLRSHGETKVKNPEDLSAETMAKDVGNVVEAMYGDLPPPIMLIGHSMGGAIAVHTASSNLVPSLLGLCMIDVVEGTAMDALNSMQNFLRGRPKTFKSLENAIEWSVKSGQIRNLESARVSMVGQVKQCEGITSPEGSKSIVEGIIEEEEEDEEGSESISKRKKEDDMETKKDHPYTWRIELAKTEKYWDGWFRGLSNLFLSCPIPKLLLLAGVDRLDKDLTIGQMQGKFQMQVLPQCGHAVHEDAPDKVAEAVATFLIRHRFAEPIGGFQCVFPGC
inactive: [1] -0.004 | [2] 0.013 | [3] -0.019 | [4] 0.021 | [5] 0.007

PUS1 (UniProt Q9Y606)
UniProt Q9Y606, sequence (Q9Y606 whole entry, looked up): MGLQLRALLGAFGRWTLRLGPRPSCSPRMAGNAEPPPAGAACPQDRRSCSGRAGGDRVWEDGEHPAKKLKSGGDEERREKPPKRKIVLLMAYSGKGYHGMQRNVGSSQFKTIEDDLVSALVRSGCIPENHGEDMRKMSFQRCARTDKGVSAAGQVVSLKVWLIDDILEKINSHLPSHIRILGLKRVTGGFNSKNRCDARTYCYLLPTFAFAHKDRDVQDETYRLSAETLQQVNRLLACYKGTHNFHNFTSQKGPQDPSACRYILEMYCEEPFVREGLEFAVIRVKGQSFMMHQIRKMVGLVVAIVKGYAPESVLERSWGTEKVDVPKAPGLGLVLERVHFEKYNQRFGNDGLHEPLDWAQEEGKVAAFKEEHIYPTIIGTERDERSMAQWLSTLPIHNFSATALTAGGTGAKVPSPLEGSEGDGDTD
inactive: [1] 0 | [2] 0.014 | [3] 0.013 | [4] -0.024 | [5] 0.029

PPP1R12B isoform 6 (UniProt O60237)
inactive: [1] 0.043 | [2] 0.033 | [3] 0.088 | [4] -0.145

PRIMPOL (UniProt Q96LW4)
UniProt Q96LW4, sequence (Q96LW4 whole entry, looked up): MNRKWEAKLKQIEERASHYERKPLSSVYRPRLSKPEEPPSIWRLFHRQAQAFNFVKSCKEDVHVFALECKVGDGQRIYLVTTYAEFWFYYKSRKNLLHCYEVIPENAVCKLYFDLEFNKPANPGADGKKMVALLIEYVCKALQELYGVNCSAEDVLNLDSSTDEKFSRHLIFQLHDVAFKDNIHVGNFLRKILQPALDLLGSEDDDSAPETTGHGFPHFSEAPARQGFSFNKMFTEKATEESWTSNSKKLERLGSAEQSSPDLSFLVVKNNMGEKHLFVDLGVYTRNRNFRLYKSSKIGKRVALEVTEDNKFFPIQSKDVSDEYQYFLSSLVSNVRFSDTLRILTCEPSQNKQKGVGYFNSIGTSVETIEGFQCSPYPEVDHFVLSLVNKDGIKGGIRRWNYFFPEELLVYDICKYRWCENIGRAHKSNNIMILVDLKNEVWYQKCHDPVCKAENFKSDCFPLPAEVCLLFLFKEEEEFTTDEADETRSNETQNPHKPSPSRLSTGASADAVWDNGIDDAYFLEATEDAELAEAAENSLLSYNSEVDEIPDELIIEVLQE
inactive: [1] 0.009 | [2] 0.009 | [3] -0.015 | [4] -0.024

PIKFYVE (UniProt Q9Y2I7)
UniProt Q9Y2I7, sequence (Q9Y2I7 whole entry, looked up): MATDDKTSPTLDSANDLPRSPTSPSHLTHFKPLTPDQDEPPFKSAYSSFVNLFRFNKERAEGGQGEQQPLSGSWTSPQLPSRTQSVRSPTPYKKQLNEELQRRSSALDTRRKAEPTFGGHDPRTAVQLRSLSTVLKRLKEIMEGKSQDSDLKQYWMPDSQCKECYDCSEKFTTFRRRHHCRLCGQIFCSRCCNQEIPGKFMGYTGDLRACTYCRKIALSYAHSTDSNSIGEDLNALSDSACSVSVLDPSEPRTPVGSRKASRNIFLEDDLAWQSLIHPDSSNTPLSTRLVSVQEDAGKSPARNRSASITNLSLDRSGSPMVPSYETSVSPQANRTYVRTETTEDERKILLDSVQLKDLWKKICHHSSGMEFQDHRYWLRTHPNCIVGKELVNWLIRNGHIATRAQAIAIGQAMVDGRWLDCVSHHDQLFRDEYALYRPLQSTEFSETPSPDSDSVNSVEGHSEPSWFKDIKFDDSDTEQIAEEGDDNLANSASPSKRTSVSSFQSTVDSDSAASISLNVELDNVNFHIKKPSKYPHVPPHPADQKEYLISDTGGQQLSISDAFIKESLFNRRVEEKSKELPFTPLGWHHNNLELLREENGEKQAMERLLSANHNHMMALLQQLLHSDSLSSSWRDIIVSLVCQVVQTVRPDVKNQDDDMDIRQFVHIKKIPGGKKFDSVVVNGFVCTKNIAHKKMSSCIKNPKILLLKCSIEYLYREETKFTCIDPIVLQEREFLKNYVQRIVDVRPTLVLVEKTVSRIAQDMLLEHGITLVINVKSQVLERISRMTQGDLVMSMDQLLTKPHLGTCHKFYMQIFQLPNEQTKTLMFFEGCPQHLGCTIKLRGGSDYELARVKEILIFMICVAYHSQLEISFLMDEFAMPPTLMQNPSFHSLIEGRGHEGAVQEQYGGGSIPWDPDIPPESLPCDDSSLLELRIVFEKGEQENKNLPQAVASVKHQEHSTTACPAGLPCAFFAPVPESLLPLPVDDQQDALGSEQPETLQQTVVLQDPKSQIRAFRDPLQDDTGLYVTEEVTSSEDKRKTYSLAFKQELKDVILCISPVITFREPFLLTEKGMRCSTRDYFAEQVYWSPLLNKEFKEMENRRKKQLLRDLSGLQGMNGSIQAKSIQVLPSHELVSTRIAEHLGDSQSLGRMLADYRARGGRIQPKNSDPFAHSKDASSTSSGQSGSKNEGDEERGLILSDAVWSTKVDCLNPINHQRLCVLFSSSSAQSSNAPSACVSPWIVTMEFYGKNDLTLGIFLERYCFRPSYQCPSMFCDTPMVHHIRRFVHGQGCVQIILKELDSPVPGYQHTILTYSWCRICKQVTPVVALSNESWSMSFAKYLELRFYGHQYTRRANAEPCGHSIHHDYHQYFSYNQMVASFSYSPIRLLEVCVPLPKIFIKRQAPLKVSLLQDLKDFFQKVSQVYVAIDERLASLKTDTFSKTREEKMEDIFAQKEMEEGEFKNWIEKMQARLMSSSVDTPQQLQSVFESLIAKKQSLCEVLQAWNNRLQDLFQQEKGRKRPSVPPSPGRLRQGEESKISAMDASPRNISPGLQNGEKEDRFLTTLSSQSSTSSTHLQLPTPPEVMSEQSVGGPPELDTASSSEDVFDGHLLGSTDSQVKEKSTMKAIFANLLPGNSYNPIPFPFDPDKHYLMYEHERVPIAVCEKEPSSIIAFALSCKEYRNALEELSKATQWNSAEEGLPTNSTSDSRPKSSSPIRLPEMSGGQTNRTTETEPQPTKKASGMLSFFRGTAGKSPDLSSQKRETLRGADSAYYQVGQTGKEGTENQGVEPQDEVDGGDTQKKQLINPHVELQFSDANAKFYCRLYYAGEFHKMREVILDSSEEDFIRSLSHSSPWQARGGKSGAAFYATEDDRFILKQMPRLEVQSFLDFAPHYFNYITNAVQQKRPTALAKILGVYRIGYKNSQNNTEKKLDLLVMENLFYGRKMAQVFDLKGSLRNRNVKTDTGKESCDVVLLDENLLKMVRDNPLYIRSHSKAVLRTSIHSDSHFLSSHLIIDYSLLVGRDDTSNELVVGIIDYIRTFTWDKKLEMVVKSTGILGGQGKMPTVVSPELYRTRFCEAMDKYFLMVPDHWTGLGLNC
inactive: [1] -0.005 | [2] 0.007 | [3] 0.016 | [4] 0.054 | [5] -0.03

PUF60 (UniProt Q9UHX1)
inactive: [1] -0.017 | [2] 0.006 | [3] 0.004 | [4] 0.028 | [5] 0.059
